Experimental data as given in PubChem BioAssay AID651725 (National Center for Advancing Translational Sciences (NCATS), 2012).
The campaign covered roughly 360,000 compounds. About 2,000 (0.56%) were called active. Roughly 2% stayed inconclusive and do not appear here. Shown is part of a subset that was picked to be rich in actives. Values without a mark were called inactive. Rule as the data show it: active = activity change below about -65%; inconclusive = mostly about -30% to -63%; inactive = weaker than that.
% is scaled to controls: 0 for no effect and ±100 for the full control effect.

These compounds were tested against Homeobox protein SIX1 (Homo sapiens) + Protein phosphatase EYA2 (Homo sapiens) (UniProt Q15475+O00167) (assay: qHTS Assay for Inhibitors of the Six1/Eya2 Interaction). Conditions: AlphaScreen GST-Six1/His-Eya2 binding, biochemical; stronger effect = lower value.
Homeobox protein SIX1 (Homo sapiens) + Protein phosphatase EYA2 (Homo sapiens), sequence (O00167 whole entry, looked up): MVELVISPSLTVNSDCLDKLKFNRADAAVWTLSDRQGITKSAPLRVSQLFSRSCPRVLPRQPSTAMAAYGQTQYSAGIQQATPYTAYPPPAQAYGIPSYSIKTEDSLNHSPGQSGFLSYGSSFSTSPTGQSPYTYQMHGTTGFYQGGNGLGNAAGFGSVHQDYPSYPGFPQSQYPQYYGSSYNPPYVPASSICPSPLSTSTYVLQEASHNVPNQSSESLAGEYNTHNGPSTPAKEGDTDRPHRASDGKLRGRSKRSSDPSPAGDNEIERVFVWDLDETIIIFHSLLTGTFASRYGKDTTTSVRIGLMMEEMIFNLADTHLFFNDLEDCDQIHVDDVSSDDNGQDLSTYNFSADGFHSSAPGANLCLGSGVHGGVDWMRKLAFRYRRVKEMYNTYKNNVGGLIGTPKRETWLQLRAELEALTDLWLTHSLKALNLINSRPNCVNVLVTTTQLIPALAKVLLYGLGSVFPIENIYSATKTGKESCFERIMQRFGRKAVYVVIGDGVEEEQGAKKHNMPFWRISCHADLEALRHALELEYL
Homeobox protein SIX1 (Homo sapiens) + Protein phosphatase EYA2 (Homo sapiens), sequence (Q15475 whole entry, looked up): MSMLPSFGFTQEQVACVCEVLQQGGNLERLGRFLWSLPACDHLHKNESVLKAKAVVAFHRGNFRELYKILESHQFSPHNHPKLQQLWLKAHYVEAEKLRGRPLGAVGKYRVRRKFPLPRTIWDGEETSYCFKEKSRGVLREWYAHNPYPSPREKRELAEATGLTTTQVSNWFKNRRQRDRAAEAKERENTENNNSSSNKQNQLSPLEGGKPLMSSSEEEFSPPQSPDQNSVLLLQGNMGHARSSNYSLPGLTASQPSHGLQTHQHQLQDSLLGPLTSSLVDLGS
Outline: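 Homogeneous AlphaScreen proximity assay pairing GST-Six1 with His-tagged Eya2 (added as 5X mix: 250 nM and 500 nM) in 50 mM Tris pH 8.0, 300 mM NaCl, 1 mM TCEP. Glutathione donor and nickel acceptor beads; 1 h, 37 °C, dark.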
Compound `Cc1cccc(C)c1NC(=O)CN1CCN(c2ccc(F)cc2)CC1` has an activity change of -0.798%. With `Cc1cc(C)c(S(=O)(=O)NN=C2c3ccccc3[C@H]3Cc4csc[n+]4[C@@H]23)c(C)c1` the activity change was -12.5%. Work on `O=C1OCCOC2CCCc3oc(-c4ccccc4)c1c32` (configuration not stated) yielded an activity change of -10.5%. In the case of `COc1ccc(C(=O)NNC(=O)c2cc(C)[nH]n2)cc1`, the activity change is reported as 1.78%. `CCc1ccc(Oc2coc3cc(OC(=O)c4cc5ccccc5oc4=O)ccc3c2=O)cc1` was tested, and the activity change was -6.39%. With `Cc1cc(F)ccc1S(=O)(=O)N1CCCOC1CNC(=O)C(=O)NCCC1=CCCCC1` (configuration not stated) the activity change was 6.61%. In the case of `COc1ccc(NC(=O)CCNC(=O)Cn2cnc3sc4c(c3c2=O)CCCC4)cc1OC`, the activity change is reported as -2.73%. Work on `CN(C)C=NC(=O)c1cccn1-c1ncc(C(F)(F)F)cc1Cl` yielded an activity change of 7.6%. For `CC1CCN(S(=O)(=O)c2ccc3[nH]c(=O)ccc3c2)CC1`, the activity change was -0.516%. For `CC1(C(=O)Nc2ccc3c(c2)OCCO3)CN(S(C)(=O)=O)CC(=O)N1Cc1cccc(F)c1` (configuration not stated), the activity change was 6.88%. Work on `Cc1ccc(-c2ccc(C3=CC(=O)CC(C)(C)C3=O)cc2)cc1` yielded an activity change of -1.02%. In the case of `CCC(=O)Nc1ccc(C(=O)CSc2nnc(CNc3ccc(Cl)cc3)o2)cc1OC`, the activity change is reported as -0.882%. `O=C(COC(=O)Cc1ccc(Br)cc1)Nc1c(F)c(F)c(F)c(F)c1F` was tested, and the activity change was 1.31%. Compound `COc1ccc(NC(=O)CCCNC(=O)Cn2cnc3sc4c(c3c2=O)CCCC4)cc1OC` has an activity change of -5.21%. `Cc1[nH]nc(SCC(=O)NCC(C)C)c1[N+](=O)[O-]` showed an activity change of 3.57%. `NNC(=O)c1nnn(-c2nonc2N)c1CN1CCCC1` showed an activity change of 4.15%. For `CC(C)C[C@H]1CNC(=O)C(=O)N1C[C@@H]1CCCN1C[C@H](Cc1ccccc1)N1C[C@H](CC(C)C)N(CC2CCCCCC2)C(=O)C1=O`, the activity change was -1.64%. Work on `CC(=O)N1Cc2cc(C(=O)NCc3cccc(F)c3)nc(-c3cccc(C4=CCCC4)c3)c2[C@H]1CCO` yielded an activity change of -15.8%. With `CCC(C)CN1C(=O)CSCC1(C)C(=O)NCc1ccccc1` (configuration not stated) the activity change was 7.26%. `Cc1ccc(Nc2ncnc3c2cnn3C)c(C)c1` was tested, and the activity change was 8.85%. For `CCCCNS(=O)(=O)c1ccc2nc(SCC(=O)Nc3cc(C)cc(C)c3)[nH]c2c1`, the activity change was -4.15%. `Cc1c(NC(=O)CSc2cccc3cccnc23)c(=O)n(-c2ccccc2)n1C` was tested, and the activity change was -90.9% (active). In the case of `Cc1ccc(-c2cnc(C(O)c3cccc(C)c3C)[nH]2)cc1` (configuration not stated), the activity change is reported as -9.73%. For `Cc1ccc(NC(=O)CSc2nnc(CNC(=O)c3ccccc3F)o2)cc1Cl`, the activity change was 8.8%. `Cn1c(SCC(=O)c2ccc(F)cc2)nnc1-c1ccccn1` was tested, and the activity change was 3.69%. `COc1ccc(OC)c(CN2C(=O)CCC2(C)c2nnnn2Cc2ccccc2)c1` (configuration not stated) gave an activity change of 0.523%. With `CC/C(O)=N\S(=O)(=O)c1ccc(N=NN(C)C)cc1` the activity change was 0%. Compound `Cc1nc2c(OCc3ccc(Cl)cc3Cl)cccn2c1N(C)CC1CC1` has an activity change of -5.16%. `CC(C)(C)OC(=O)NCCCCCNC(=O)c1[nH]cnc1C(=O)Nc1nccs1` was tested, and the activity change was -76.4% (active). Compound `CC(C)NC(=O)C(=O)NCCCOC(C)C` has an activity change of 7.72%. `CCCC(C(=O)OCCN(CC)CC)(c1ccccc1)c1ccccc1` gave an activity change of -20.2%. In the case of `O=S(=O)(NCCc1ccc(F)cc1)c1cccc2cccnc12`, the activity change is reported as -7.51%. In the case of `O=C(O)c1ccc2c3c(cccc13)C(=O)N(OS(=O)(=O)c1ccccc1)C2=O`, the activity change is reported as -77.1% (active). For `CCOC(=O)c1c(C)oc2ccc(OCC(=O)N(CC)CC)cc12`, the activity change was -68.9% (active). For `Cc1cccc(NC(=O)c2cccc(S(=O)(=O)N3CCCC3)c2)n1`, the activity change was -10.7%. With `CCOC(=O)N1CCN(C(c2cccnc2)c2ccc3cccnc3c2O)CC1` (configuration not stated) the activity change was -88.9% (active). Work on `CC(=O)Nc1ccc(NC(=O)C(NS(=O)(=O)c2ccc3c(c2)OCCO3)C(C)C)cc1` (configuration not stated) yielded an activity change of 0.533%. `O=C(OCN1C(=O)c2ccccc2C1=O)/C(=C\c1ccco1)NC(=O)c1ccccc1` showed an activity change of -1.79%. In the case of `CN(C)N=Nc1ccc2nc[nH]c2c1`, the activity change is reported as -72.7% (active). With `O=C(N/N=C/c1cc([N+](=O)[O-])ccc1O)/C(=C\c1cccs1)NC(=O)c1ccccc1` the activity change was -90.3% (active). `Cc1cc(C)nc(N/N=C/c2c(CO)cnc(C)c2O)n1` was tested, and the activity change was -75.1% (active). For `COc1ccc(Cc2nnc(SC)[nH]c2=O)cc1`, the activity change was 0.132%. `CCCC[C@@H]1CN=C(N)N1CCc1cc(C(F)(F)F)cc(C(F)(F)F)c1` showed an activity change of 16.6%. For `CCN1CCN(C(c2cccnc2)c2cc(Cl)c3cccnc3c2O)CC1` (configuration not stated), the activity change was -90.1% (active). Work on `Cc1cccc(C)c1NC(=O)C(c1ccc(C(F)(F)F)cc1)n1c(=O)c(-c2ccco2)nc2ccccc21` (configuration not stated) yielded an activity change of -0.0756%. `O=C(Nc1ccc(Br)cc1)c1cc(S(=O)(=O)Nc2ccccn2)ccc1Cl` showed an activity change of -3.31%. For `Cc1cc(NC(=O)CSc2nnc(-c3ccc(Cl)s3)o2)no1`, the activity change was -86.8% (active). For `Nc1c(C(=O)c2cccs2)sc2nsc(SCCN3CCCCC3)c12`, the activity change was 19.7%. For `COc1ccccc1Cc1c(-c2ccc(Cl)cc2)nc2c3ccccc3ccn12`, the activity change was 9.04%. With `O=c1ccc2c(-c3ccccc3S(=O)(=O)O)c3ccc(O)c(O)c3oc-2c1O` the activity change was -87.1% (active). For `Cc1nn(Cc2ccccc2Cl)c(C)c1NC(=O)Cn1nc([N+](=O)[O-])c(Cl)c1C`, the activity change was -0.78%. For `COc1cccc(-n2c(SCC(=O)NC3CCCCC3)nc3n[nH]c(C)c3c2=N)c1`, the activity change was -66.7% (active). Work on `COc1cc(C=C(OC(C)=O)c2ccc3c(c2)OCO3)cc(OC)c1OC` yielded an activity change of -21%. For `O=C(Nc1ccc(C(=O)O)cc1)/C(=C/c1ccc([N+](=O)[O-])cc1)NC(=O)c1ccccc1`, the activity change was -4.68%. `Nc1nonc1-n1nnc(C(=O)N/N=C\c2ccncc2)c1CN1CCCCC1` gave an activity change of -5.55%. With `Oc1ccc(Br)cc1/C=N/Nc1ccccn1` the activity change was -77.2% (active). `COc1ccc(Cc2nnc(SCC(=O)Nc3ccc(C)c(Cl)c3)[nH]c2=O)cc1` was tested, and the activity change was 6.59%.
